{
  "source": "PubChem BioAssay AID2025",
  "about": "(NMMLSC, 2009)",
  "note": "About 980 (0.3%) of roughly 330,000 compounds were called active.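 The calls were made as follows: active = percent response vs DMSO below 50%; inconclusive = fewer than 70 events counted for the yeast strain; inactive = the rest.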 This excerpt belongs to a sample that is enriched for actives.",
  "data": [
    {"assay": "compounds altering RPL19A-GFP fluorescence, TOR branch – cell-based, S. cerevisiae, multiplex flow cytometry, MLPCN, primary screen (AID 2025);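 also: median channel GFP fluorescence of the barcoded RPL19A-GFP strain; ratio of sample median GFP to plate DMSO average so 100% = DMSO; lower means less RPL19A-GFP as with rapamycin TOR inhibition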", "conditions": "S. cerevisiae RPL19A-GFP strain, 3 h, at 10 µM, active compounds read low", "values": [
      {"smiles": "CCCNC(=O)C(=O)Nc1cc2c3c(c1)CCC(=O)N3CCC2", "percent response vs DMSO": "100% (inactive)"},
      {"smiles": "Cc1cc(NC(=O)CSc2nccn2-c2ccc([N+](=O)[O-])cc2)no1", "percent response vs DMSO": "98.9% (inactive)"},
      {"smiles": "O=C(Cn1ncc2c3ccccc3n(Cc3ccccc3)c2c1=O)NCc1ccccn1", "percent response vs DMSO": "93.6% (inactive)"},
      {"smiles": "Cc1ccccc1-c1cc(C(=O)NCC2CC2)n(CC2CC(c3cccnc3)=NO2)n1", "note": "(configuration not stated)", "percent response vs DMSO": "104% (inactive)"},
      {"smiles": "COc1ccc(C(=O)NC(Cc2ccc(OC(=O)c3ccc(OC)cc3)cc2)C(=O)O)cc1", "note": "(configuration not stated)", "percent response vs DMSO": "96.9% (inactive)"},
      {"smiles": "NC(=O)c1nsc(C(=O)N(CCCN2CCOCC2)C(C(=O)NC2CCCCC2)c2ccc(Cl)cc2)c1N", "note": "(configuration not stated)", "percent response vs DMSO": "38% [may fluoresce violet] (active)"},
      {"smiles": "CCc1ccc(-c2cc(C)no2)cc1S(=O)(=O)NCCc1ccc(S(N)(=O)=O)cc1", "percent response vs DMSO": "33.8% [may fluoresce violet] (active)"},
      {"smiles": "O=C(CS(=O)(=O)c1ccc(C(F)(F)F)cn1)NNC(=O)c1ccccc1", "percent response vs DMSO": "99.4% (inactive)"},
      {"smiles": "COc1ccccc1CNC(=O)C1CCN(S(=O)(=O)c2ccc3c(c2)CC(C)N3C(=O)C2CC2)CC1", "note": "(configuration not stated)", "percent response vs DMSO": "102% (inactive)"},
      {"smiles": "CC(C)(C)NC(=O)CN(Cc1cccs1)C(=O)CNS(=O)(=O)c1ccccc1", "percent response vs DMSO": "107% (inactive)"},
      {"smiles": "COc1ccc(-c2nnn(Cc3nc(N)nc(N4CCCCC4)n3)n2)cc1", "percent response vs DMSO": "98.7% (inactive)"},
      {"smiles": "O=C(Cc1c(F)cccc1Cl)Nc1ccc(-n2cnnn2)cc1", "percent response vs DMSO": "94.7% (inactive)"},
      {"smiles": "O=C(CN1CCCC1)N1CCN(c2ccccc2)CC1", "percent response vs DMSO": "90.5% (inactive)"},
      {"smiles": "CCOc1cc(N2CCOCC2)c(OCC)cc1NC(=O)COc1cccc2cccnc12", "percent response vs DMSO": "38.4% [may fluoresce violet] (active)"},
      {"smiles": "COc1cc(C2C3=C(CCCC3=O)OC3=C2C(=O)CCC3)ccc1OCC(=O)Nc1ccccc1", "percent response vs DMSO": "110% (inactive)"},
      {"smiles": "CCNS(=O)(=O)c1ccc(NC(=O)c2cncc(Br)c2)cc1", "percent response vs DMSO": "96.5% (inactive)"},
      {"smiles": "OCC(O)CN(c1ccccc1)c1ccccc1", "note": "(configuration not stated)", "percent response vs DMSO": "94.3% (inactive)"},
      {"smiles": "COc1ccc(Cn2c(C)c(C)c(C#N)c2NC(=O)Nc2ccc(F)cc2)cc1", "percent response vs DMSO": "97.2% (inactive)"},
      {"smiles": "COc1cccc(CN2CCNC(=O)C2CC(=O)N(C)CCc2ccccn2)c1", "note": "(configuration not stated)", "percent response vs DMSO": "102% (inactive)"},
      {"smiles": "Nn1c(SCC(=O)Nc2nccs2)nncc1=O", "percent response vs DMSO": "95.5% (inactive)"},
      {"smiles": "CCCC(=O)N(CCc1ccccc1)Cc1nc2ccccc2c(=O)[nH]1", "percent response vs DMSO": "90.4% (inactive)"},
      {"smiles": "Cc1ccc(N2CCN(S(=O)(=O)c3ccc(F)cc3)CC2)c(C)c1", "percent response vs DMSO": "94.2% (inactive)"},
      {"smiles": "O=C(NCc1ccccc1Cl)C1CCN(S(=O)(=O)c2cccc3nonc23)CC1", "percent response vs DMSO": "49% [may fluoresce violet] (active)"},
      {"smiles": "O=C(c1ccco1)N(Cc1nc2ccccc2c(=O)[nH]1)C1CCCC1", "percent response vs DMSO": "16.5% [may fluoresce violet] (active)"},
      {"smiles": "O=C(CCc1ccc(S(=O)(=O)N2CCOCC2)cc1)NN=C1CCCCCCC1", "percent response vs DMSO": "101% (inactive)"},
      {"smiles": "NCCCCCC(=O)N/N=C/c1ccc2nccnc2c1", "percent response vs DMSO": "48% [may fluoresce violet] (active)"},
      {"smiles": "O=C1COc2ccc(S(=O)(=O)NCCc3ccc(Cl)cc3)cc2N1", "percent response vs DMSO": "103% (inactive)"},
      {"smiles": "Cc1c(C(C)(C)O)[nH]c2ccc(C#N)cc12", "percent response vs DMSO": "91.7% (inactive)"},
      {"smiles": "Cc1cc(NC(=O)CCC(=O)N(CC(=O)NC2CCCC2)c2ccc(F)cc2)no1", "percent response vs DMSO": "100% (inactive)"},
      {"smiles": "Cc1ccc(-c2csc(NC(=O)Cn3[nH]c(=O)c4ccccc4c3=O)n2)cc1", "percent response vs DMSO": "103% (inactive)"},
      {"smiles": "CN(CCc1cnn(C)c1)Cc1cn(C)nc1-c1ccccc1F", "percent response vs DMSO": "96.2% (inactive)"},
      {"smiles": "O=C(CSc1ncccn1)NCCc1ccccc1", "percent response vs DMSO": "99.8% (inactive)"},
      {"smiles": "CC1(c2ccc3ccccc3c2)NC(=O)NC1=O", "note": "(configuration not stated)", "percent response vs DMSO": "105% (inactive)"},
      {"smiles": "COc1ccc(-n2nnnc2SCc2nc(N)nc(N3CCOCC3)n2)cc1", "percent response vs DMSO": "48.8% [may fluoresce violet] (active)"},
      {"smiles": "CC(=O)Nc1ccc(NC(=O)COC(=O)C2CCC(C(C)(C)C)CC2)cc1", "note": "(configuration not stated)", "percent response vs DMSO": "103% (inactive)"},
      {"smiles": "COCCN(CCOC)S(=O)(=O)c1ccc(C(=O)Nc2nc3c(s2)CCc2ccccc2-3)cc1", "percent response vs DMSO": "25.1% [may fluoresce violet] (active)"},
      {"smiles": "CC(=O)OC(C(=O)NCCc1ccccc1)c1cccnc1", "note": "(configuration not stated)", "percent response vs DMSO": "47.6% [may fluoresce violet] (active)"},
      {"smiles": "COc1ccccc1/C=C/C(=O)OCC(=O)NC1CCCCCC1", "percent response vs DMSO": "96.2% (inactive)"},
      {"smiles": "Cc1c(C#N)c(NC(=O)c2ccccc2)n(Cc2ccccc2)c1C", "percent response vs DMSO": "92.3% (inactive)"},
      {"smiles": "CC(=NNC(=O)c1ccc2nc[nH]c2c1)c1ccc(Br)cc1", "percent response vs DMSO": "103% (inactive)"},
      {"smiles": "Cc1noc(C)c1-c1ccc2ncnc(NC(C)c3ccco3)c2c1", "note": "(configuration not stated)", "percent response vs DMSO": "99.4% (inactive)"},
      {"smiles": "CC1(C)OC(=O)N2CCc3ccccc3C21C", "note": "(configuration not stated)", "percent response vs DMSO": "99% (inactive)"},
      {"smiles": "O=C(CSc1ccccn1)Nc1nc2c(ccc3ccccc32)s1", "percent response vs DMSO": "106% (inactive)"},
      {"smiles": "O=C1CN(C(=O)COC(=O)c2cnc(Cl)c(Cl)c2)c2ccccc2N1", "percent response vs DMSO": "18.6% [may fluoresce violet] (active)"},
      {"smiles": "Cn1ccsc1=NC(=O)c1cc(S(=O)(=O)N2CCOCC2)ccc1Cl", "percent response vs DMSO": "101% (inactive)"},
      {"smiles": "O=C(CN1C(=O)COc2ccc(Cl)cc21)N1CCOCC1", "percent response vs DMSO": "101% (inactive)"},
      {"smiles": "CCOC(=O)N1CCC(N(CCOC)C(=O)Nc2ccc(C)c(C)c2)CC1", "percent response vs DMSO": "89.6% (inactive)"},
      {"smiles": "COc1ccc(CSc2nnnn2-c2ccc(C(=O)O)cc2)cc1", "percent response vs DMSO": "99.4% (inactive)"},
      {"smiles": "CC(Oc1cc2oc(=O)c3c(c2cc1Cl)CCCC3)C(=O)NCc1ccncc1", "note": "(configuration not stated)", "percent response vs DMSO": "14.1% [may fluoresce violet] (active)"},
      {"smiles": "CCN(CC)c1ccc(C(=O)N/N=C(\\C)c2cccc(OC)c2)cc1", "percent response vs DMSO": "103% (inactive)"},
      {"smiles": "Cc1nn(Cc2ccccc2)c(C)c1NS(=O)(=O)c1ccccc1", "percent response vs DMSO": "125% (inactive)"},
      {"smiles": "CC(=O)Nc1ccc(NC(=O)CS(=O)(=O)c2cn(CC(=O)N3CCCCC3)c3ccccc23)cc1", "percent response vs DMSO": "97.7% (inactive)"},
      {"smiles": "CCOC(=O)CNC(=O)/C=C/c1c(Cl)cccc1Cl", "percent response vs DMSO": "94.2% (inactive)"},
      {"smiles": "CCOc1ncccc1C(=O)OCC(=O)NC1CC1", "percent response vs DMSO": "99.9% (inactive)"},
      {"smiles": "O=C1COc2ccc(C(=O)COC(=O)CCOc3ccccc3)cc2N1", "percent response vs DMSO": "97.8% (inactive)"},
      {"smiles": "Clc1c(OCCCn2ccnc2)ccc2ccccc12", "percent response vs DMSO": "99.7% (inactive)"},
      {"smiles": "COc1ccc(CN2CC(C(=O)NC3CCCCC3)CC2=O)cc1", "note": "(configuration not stated)", "percent response vs DMSO": "99.4% (inactive)"}
    ]}
  ]
}
